{"source": "PubChem BioAssay (NCI)", "note": "The panel holds about 83,000 compounds, 20% with a hit somewhere; the sample as a whole holds those more often.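 Activity criterion: percent growth below 10, measured after cells in 96-well plates were exposed to a single compound concentration for 48 hours.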 A number with no mark means an inactive call. The source made the active and inactive calls."}
{"test_system": "SK-MEL-28 melanoma", "test": "NCI-60 one-dose screen, 48 h (100 = growth as untreated, 0 = no growth, -100 = all killed)", "conditions": "10 µM unless noted"}
{"compound": "CC/C(=C(/c1ccc(O)cc1)c1ccc(OCCN2CCCCC2)cc1)c1ccc(OC)cc1", "growth": "60.3%"}
{"compound": "CNC(=O)c1cc(Oc2ccc3c(c2)sc2nc(-c4ccc(NC(=O)[C@@H](NC(=O)OC)C(C)C)cc4)cn23)ccn1", "growth": "75.7%"}
{"compound": "Cn1c(=O)[nH]c(=O)c2nc3c(nc21)-c1ccccc1C3=O", "growth": "97.4%"}
{"compound": "COC1C(O)CC(OC2CC(OC3CC(O[C@@H]4C(=O)c5c(cc6cc(OC7CC(OC8CC(O)C(O)C(C)O8)C(O)C(C)O7)c(C)c(O)c6c5O)CC4[C@H](OC)C(=O)O)OC(C)C3O)OC(C)C2O)OC1C", "note": "(some centres not stated)", "growth": "3.33% (active)"}
{"compound": "N#CC1=C(N)Oc2c(sc3c(F)cccc23)C1c1ccc([N+](=O)[O-])cc1", "note": "(configuration not stated)", "growth": "-44.1% (active)"}
{"compound": "COc1ccc(/C=C(/C(=O)N2CCNCC2)c2cc(OC)c(OC)c(OC)c2)cc1O", "growth": "55.5%"}
{"compound": "Cc1ccc(NC(=O)c2cc3ccccc3cc2O)c(C)c1", "growth": "81.9%"}
{"compound": "N#Cc1c(-c2ccccc2)nc2c(c(-c3ccccc3)nn2-c2ccccc2)c1-c1ccc(N2CCCCC2)cc1", "growth": "106%"}
{"compound": "O=C(Nc1ccccc1O)c1ccc(CNc2ccnc(C(F)(F)F)c2)cc1", "growth": "69.9%"}
{"compound": "COc1cc(/C=C2\\C(=O)N(CCCOc3cc(O)c4c(=O)cc(-c5ccccc5)oc4c3)c3ccccc32)cc(OC)c1O", "growth": "90.9%"}
{"compound": "CN1C(=O)N2CN3CCCN(C3)CN3C(=S)NC1C23", "note": "(configuration not stated)", "growth": "119%"}
{"compound": "O=c1oc2ccccc2cc1-c1nn(-c2ccccc2)cc1-c1nn[nH]n1", "growth": "107%"}
